System: Aedes aegypti larvae
Experiment: larval motility relative to same well at 0 h (fraction); higher = more motile (less active compound), active = 0.4 or less
Settings: 10 µM; 2 h
Protocol: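 MMV Pandemic Response Box compounds were tested at 10 µM (1% v/v DMSO) on Aedes aegypti larvae (18-24 h after hatching, about 10 per well, 96-well plates). Motility was quantified with INVAPP (200-frame movies) at 0, 2 and 24 h. Each well's motility was divided by its own 0 h score, and the median of 3 independent screens is reported.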

| SMILES | larval motility |
| --- | --- |
| Nc1c(C(=O)NCc2ccco2)c2nc3ccccc3nc2n1CCN1CCCCC1 | 0.782 (inactive) |
| COc1ccccc1CN[C@H]1C2CCN(CC2)[C@H]1C(c1ccccc1)c1ccccc1 | 0.829 (inactive) |
| C[C@@]1(O)[C@H](O)[C@@H](CO)O[C@H]1n1ccc2c(N)ncnc21 | 0.65 (inactive) |
| C[N+]1(C)CCCC(OC(=O)C(O)(c2ccccc2)c2ccccc2)C1 (centres undefined) | 0.776 (inactive) |
| CCN1CCN(Cc2nc3ccc([N+](=O)[O-])cc3c(=O)n2-c2ccccc2F)CC1 | 0.54 (inactive) |
| COc1cc(C(C)(C)CCCC(C)C)cc(OC)c1OC | 1.11 (inactive) |
| O=C(NC12CC3CC(CC(C3)C1)C2)c1cc2ccccc2[nH]1 | 0.685 (inactive) |
| CCCCc1ccc(C(=O)O)nc1 | 0.853 (inactive) |
| COC(=O)Nc1nc2ccccc2[nH]1 | 0.867 (inactive) |
| CN1C(=O)C(c2ccccc2)C(=O)N(c2ccccc2)c2cc(C(F)(F)F)ccc21 (centres undefined) | 0.796 (inactive) |
| CC(C)Oc1cccc(NC(=O)c2ccccc2C(F)(F)F)c1 | 0.405 (inactive) |
| NC1(C(=O)O)CCP(=O)(O)CC1 (centres undefined) | 0.238 (active) |

Same assay, conditions: 10 µM; 24 h

| SMILES | larval motility |
| --- | --- |
| Nc1c(C(=O)NCc2ccco2)c2nc3ccccc3nc2n1CCN1CCCCC1 | 0.543 (inactive) |
| COc1ccccc1CN[C@H]1C2CCN(CC2)[C@H]1C(c1ccccc1)c1ccccc1 | 0.616 (inactive) |
| C[C@@]1(O)[C@H](O)[C@@H](CO)O[C@H]1n1ccc2c(N)ncnc21 | 0.788 (inactive) |
| C[N+]1(C)CCCC(OC(=O)C(O)(c2ccccc2)c2ccccc2)C1 (centres undefined) | 0.656 (inactive) |
| CCN1CCN(Cc2nc3ccc([N+](=O)[O-])cc3c(=O)n2-c2ccccc2F)CC1 | 2.49 (inactive) |
| COc1cc(C(C)(C)CCCC(C)C)cc(OC)c1OC | 1.04 (inactive) |
| O=C(NC12CC3CC(CC(C3)C1)C2)c1cc2ccccc2[nH]1 | 1.27 (inactive) |
| CCCCc1ccc(C(=O)O)nc1 | 0.63 (inactive) |
| COC(=O)Nc1nc2ccccc2[nH]1 | 0.986 (inactive) |
| CN1C(=O)C(c2ccccc2)C(=O)N(c2ccccc2)c2cc(C(F)(F)F)ccc21 (centres undefined) | 0.84 (inactive) |
| CC(C)Oc1cccc(NC(=O)c2ccccc2C(F)(F)F)c1 | 0.543 (inactive) |
| NC1(C(=O)O)CCP(=O)(O)CC1 (centres undefined) | 1.44 (inactive) |

— the supplement of paper PMC8540655
